Reference: PubChem BioAssay (NCATS)
Values joined by “and” are separate entries in the source; they are usually repeats but may differ in a detail not shown here. Identical values can stand only once. Records with an inconclusive call do not appear. Active and inactive are the calls of the source. Unless noted, calls come from the whole dose curve; as a rule, active = well fitted curve in the direction sought with a large enough effect; inconclusive = small, poorly fitted or top-dose-only effect, or another doubt; inactive = no such curve, though single readings can be large; an effect the other way counts as inactive or inconclusive.

Assays:
[1] = Cell Viability - MRC5 (AID 434; calls by dose curve;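 note: potency is the fitted concentration of half-maximal effect; cells exposed to compound for 40 hours at 37 °C; potency reflects cytotoxicity seen as loss of intracellular ATP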); conditions: MRC5 lung fibroblast viability, qHTS
In short: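 AC50 values come from Hill-equation fits of intracellular ATP loss, measured by CellTiter-Glo luminescence. Normal lung fibroblasts (MRC5) had 40 hr compound treatment at 37 C, normalized between DMSO and 100 uM tamoxifen.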

[2] = Cellular Toxicity (caspase-3) HepG2 (AID 654); conditions: HepG2 caspase-3 activation, luminescence; series mostly up to 92.2 µM;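 note: cells exposed to compound for 16 hours before reading; 0% = DMSO alone and 100% = caspase signal from 100 µM tamoxifen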
In short: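 Caspase 3/7 activation is measured as a luminescence increase (aminoluciferin substrate) after 16 h compound exposure of human hepatocarcinoma HepG2 cells. AC50 values are Hill fits, scaled between DMSO baseline and 100 uM tamoxifen stimulation.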

[3] = Cellular Toxicity (caspase-3) HUV-EC-C (AID 656); conditions: HUV-EC-C cells, caspase-3 activation (apoptosis); series mostly up to 92.2 µM
In short: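 HUV-EC-C cells (1000/well) in complete medium, compound-treated 16 h at 37 °C; caspase-3/7 activity read by Caspase-Glo 3/7 luminescence. Normalized to DMSO (basal) and 100 uM tamoxifen (100%); AC50 from Hill-equation concentration-response fits.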

[4] = Cellular Toxicity (caspase-3) SHSY5Y (AID 657); conditions: SH-SY5Y caspase-3 activation; series mostly up to 91.7 µM
In short: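 SH-SY5Y human neuroblastoma cells, 1500/well, exposed to compound for 16 hours at 37 °C in complete medium. Caspase-3/7 activity read by Caspase-Glo luminescence after 1 hr at room temperature, normalized to DMSO and 10 uM staurosporine; AC50 from Hill fit.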

[5] = Cellular Toxicity (caspase-3) MRC-5 (AID 659); conditions: MRC-5 cells, luminescence, normalized: DMSO 0%, 10 µM staurosporine 100%; series mostly up to 91.7 µM
In short: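 Luminescent Caspase-Glo 3/7 read-out (1 h, room temperature) after a 16 h, 37 °C compound exposure of MRC-5 lung fibroblasts at 1500 cells/well. Concentration-response AC50 from Hill equation; 0% DMSO, 100% 10 uM staurosporine.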

[6] = Cellular Toxicity (caspase-3) Mesangial (AID 660); conditions: mesangial cells, normalized: DMSO 0%, 100 µM tamoxifen 100%; series mostly up to 91.7 µM;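 note: cells exposed to compound for 16 h before the caspase read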
In short: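 Caspase 3/7 activation measured by Caspase-Glo 3/7 luminescence (20 min, room temperature) following 16 h exposure of mesangial cells (1000/well); AC50 from Hill-equation fit, normalized to DMSO and 100 uM tamoxifen.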

[7] = Cellular Toxicity (caspase-3) SK-N-SH (AID 661); conditions: SK-N-SH caspase-3 activation, qHTS, DMSO as zero, staurosporine as full; series mostly up to 91.7 µM
In short: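 Caspase 3/7 activation was read by luminogenic substrate cleavage after 16 hour treatment of SK-N-SH cells. Signal was scaled between DMSO and 10 uM staurosporine, and concentration-response data were fitted with the Hill equation for AC50.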

[8] = Cellular Toxicity (caspase-3) H-4-II-E (AID 663); conditions: H-4-II-E rat hepatoma; Potency: caspase-3 activation; series mostly up to 92.2 µM;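 note: cells exposed to compound for 16 hr before readout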
In short: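 Caspase 3/7 activation measured by luminescent aminoluciferin substrate cleavage after 16 hr compound treatment of H-4-II-E cells in complete medium. Increase normalized between DMSO (basal) and 100 uM tamoxifen (100%); Hill-equation AC50 from concentration-response.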

[9] = Cellular Toxicity (caspase-3) N2a (AID 665); conditions: N2a cells, luminescence, normalized: DMSO 0%, 10 µM staurosporine 100%; series mostly up to 92.2 µM;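 note: compound exposure lasted 16 h at 37 °C before readout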
In short: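 Caspase-3/7 activation measured as luminescence from Caspase-Glo reagent (1 h, room temperature) after 16 h compound exposure of mouse N2a cells. AC50 values from Hill-equation concentration-response, scaled between DMSO and 10 uM staurosporine.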

[10] = MultiTox-Fluor Cytotoxicity Assay - LYMP1-001 - Dead Cells (AID 946); conditions: LYMP1-001 lymphoblastoid cells, dead-cell protease fluorescence; series mostly up to 92.2 µM
In short: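 Seed 2500 LYMP1-001 cells/well, incubate 5 hr at 37 C; add compound, 16 hr at 37 C; add MultiTox-Fluor reagent, 60 min RT; read dead-cell fluorescence Ex/Em=485/520. Normalize to DMSO and 15 uM tetraoctylammonium bromide.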

[11] = MultiTox-Fluor Cytotoxicity Assay - LYMP1-003 - Dead Cells (AID 961); conditions: LYMP1-003 lymphoblastoid cells, dead-cell protease fluorescence; series mostly up to 92.2 µM; note: nearly all actives have a fitted effect of over 70% in size
In short: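 LYMP1-003 lymphoblastoid, 2500 cells/well, 5 hr settle then 16 hr cpd at 37 C; MultiTox-Fluor reagent 60 min RT; Ex/Em 485/520 dead-cell signal; norm. DMSO = 0%, 15 uM tetraoctylammonium bromide = 100%; Hill AC50.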

[12] = MultiTox-Fluor Cytotoxicity Assay - LYMP1-003 - Live Cells (AID 962); conditions: LYMP1-003 lymphoblastoid cells, MultiTox-Fluor live-cell protease fluorescence; series mostly up to 92.2 µM;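 note: 0% = DMSO only and full loss = 92 µM tetraoctylammonium bromide; cytotoxic hits lower the live-cell protease signal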
In short: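 Live-cell protease activity (GF-AFC substrate, 405/510 nm, 60 min at room temperature) after 16 h, 37 C compound exposure of human lymphoblastoid LYMP1-003 cells; concentration-response fitted to the Hill equation for AC50.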

[13] = Cell Viability - LYMP1-003 - Assay at 24 hr (AID 963); conditions: LYMP1-003 lymphoblastoid cell viability; series mostly up to 92.2 µM;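 note: plate controls were DMSO only for no effect and tetraoctylammonium bromide positive control for full effect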
In short: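 Concentration-response qHTS: ATP loss measured by CellTiter-Glo luminescence after 24 h compound exposure at 37 C. Cells were LYMP1-003 human lymphoblastoid, 2500 per well. AC50 derived via standard Hill equation modeling.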

[14] = qHTS Assay for Identification of Small Molecule Inducers of Hypoxia Response (AID 2120; active = well fitted curve in the direction sought with a large enough effect in the signal ratio, with a control signal flat, not every such curve was filed as active; the % refers to the signal ratio; note: 0% is about no effect); conditions: hypoxia response reporter cells, beta-lactamase ratio readout; series mostly up to 104 µM
In short: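 Reporter induction read as the CCF4 blue/green (460nm/530nm) emission ratio after 2.5 h dye loading at room temperature. ME-180 HRE-beta-lactamase cells received titrated compounds for 17 h at 37 degrees Celsius; AC50 values derived.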

[15] = molecular target: Peroxisome proliferator-activated receptor alpha (Homo sapiens) (UniProt Q07869); assay: qHTS assay for small molecule agonists of the peroxisome proliferator-activated receptor alpha (PPARalpha) signaling pathway (AID 651778); conditions: PathHunter PPARalpha complementation, chemiluminescence, 6 h; max response: active compounds read high; note: % of control where 0% means no effect
In short: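 Chemiluminescence from complemented enzyme reported PPARalpha activation in cells after 6 hr of compound treatment at 37 C. The detection reagent was incubated for 60 min at room temperature, and compounds were scored as agonists.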

[16] = qHTS assay for small molecule agonists of the antioxidant response element (ARE) signaling pathway measured by Nrf2-dependant transcriptional activity - cell viability counter screen (AID 720653; active = well fitted curve in the direction sought with a large enough effect in the repeat runs; an effect the other way counts as inactive or inconclusive; note: % is set by controls: 0 for no effect and ±100 for the full control effect); conditions: ARE-bla HepG2 viability, CellTiter-Glo ATP luminescence, 16 h; max response: active compounds read low
In short: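 Cytotoxicity counter screen: intracellular ATP quantified by CellTiter-Glo luminescence in the same ARE-bla HepG2 plates, after 16 h compound exposure and a 2 h beta-lactamase substrate step.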

[17] = qHTS assay for cell viability of the p53RE-bla HCT-116 cell line (AID 743292); conditions: p53RE-bla HCT-116 viability, ATP luminescence, 16 h; series mostly up to 95 µM; note: % is set by controls: 0 for no effect and ±100 for the full control effect; nearly all actives have a fitted effect of over 55% in size
In short: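 ATP-based luminescence, 16 h compound exposure at 37 C, p53RE-bla HCT-116 cells at 4,000/well.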

[18] = Cellular Toxicity (caspase-3) NIH 3T3 (AID 666); conditions: NIH 3T3 caspase-3 activation, apoptosis/toxicity, 0% DMSO, 100% is 100 µM tamoxifen; series mostly up to 92.2 µM;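 note: 0% = DMSO basal and 100% = 100 µM tamoxifen stimulation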
In short: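 Caspase-Glo 3/7 luminescence reported caspase activation in 1000 NIH 3T3 cells/well after 16 h compound exposure at 37 C. DMSO set basal and 100 uM tamoxifen set 100% stimulation; concentration-response modeled with the Hill equation for AC50.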

[19] = Cellular Toxicity (caspase-3) Renal Proximal Tubule (AID 667); conditions: renal proximal tubule cells, primary cells freshly taken from rat; Potency: caspase-3 activation; series mostly up to 91.7 µM;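 note: cells exposed to compound for 16 hours at 37 °C before detection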
In short: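 Freshly isolated primary rat kidney proximal tubule cells, 1000/well, treated 16 hr at 37 °C, then Caspase-Glo 3/7 luminescence after 1 hr. Normalized to DMSO and 10 uM staurosporine; AC50 from Hill fit.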

[20] = Cell Viability - HUV-EC-C (AID 542); conditions: HUV-EC-C endothelial cell viability, qHTS; series mostly up to 92.2 µM;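 note: cells exposed to compound for 40 hours; % is set by controls: 0 for no effect and ±100 for the full control effect; nearly all actives have a fitted effect of over 35% in size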
In short: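 CellTiter-Glo luminescence measured ATP loss in HUV-EC-C cells (1000/well) after 40 hr compound exposure at 37 °C, in complete culture medium. Concentration-response data were Hill-fitted to give AC50.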

Sequence of Peroxisome proliferator-activated receptor alpha (Homo sapiens) (Q07869 whole entry, looked up): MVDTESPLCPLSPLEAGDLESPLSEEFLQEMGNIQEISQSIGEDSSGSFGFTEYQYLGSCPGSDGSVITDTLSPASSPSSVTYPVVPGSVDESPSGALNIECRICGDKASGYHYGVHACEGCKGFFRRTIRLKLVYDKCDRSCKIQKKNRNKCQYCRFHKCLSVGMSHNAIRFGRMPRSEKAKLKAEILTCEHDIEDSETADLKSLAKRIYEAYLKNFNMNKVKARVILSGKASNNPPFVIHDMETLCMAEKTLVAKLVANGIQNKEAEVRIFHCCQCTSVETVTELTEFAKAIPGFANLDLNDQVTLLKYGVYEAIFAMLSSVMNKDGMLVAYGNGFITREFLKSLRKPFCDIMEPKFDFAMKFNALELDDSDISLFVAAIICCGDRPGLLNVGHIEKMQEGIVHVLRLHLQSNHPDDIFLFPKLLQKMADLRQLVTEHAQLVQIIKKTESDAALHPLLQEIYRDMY

Cc1cc2nc(N)sc2cc1C
inactive: Potency [1] > 92 µM | Potency [2] | Potency [3] | Potency [4] | outcome [5] | outcome [6] | outcome [7] | Potency [8] | outcome [9] | Potency [10] | Potency [11] | Potency [12] | Potency [13] | Potency [14] | max response [15] -4.39% | max response [16] -19.7% | Potency [17]

O=[N+]([O-])c1cc(N(CCO)CCO)ccc1NCCO
inactive: Potency [1] 67.7 µM | Potency [2] | Potency [3] | Potency [4] | outcome [5] | outcome [6] | outcome [7] | Potency [8] | outcome [9] | outcome [18] | Potency [19] | Potency [10] | Potency [11] | Potency [12] | Potency [13] | Potency [14] | max response [15] -11.2% and -4.73% | max response [16] -24.7% | Potency [17]

S=C(NC1CCCCC1)NC1CCCCC1
inactive: Potency [1] > 92 µM | Potency [20] | Potency [2] | Potency [3] | Potency [4] | outcome [5] | outcome [6] | outcome [7] | Potency [8] | outcome [9] | outcome [18] | Potency [19] | Potency [10] | Potency [11] | Potency [12] | Potency [13] | Potency [14] | max response [15] 1.4% | max response [16] -8.66% | Potency [17]

C=C(C#N)C(=O)OCC
inactive: Potency [1] > 92 µM | Potency [20] | Potency [2] | Potency [3] | Potency [4] | outcome [5] | outcome [6] | outcome [7] | Potency [8] | outcome [9] | outcome [18] | Potency [19] | Potency [10] | Potency [11] | Potency [12] | Potency [13] | Potency [14] | max response [15] -1.15% | max response [16] -14.3% | Potency [17]

Cc1ccc(O)c(N)c1
inactive: Potency [1] > 92 µM | Potency [20] | Potency [2] | Potency [3] | Potency [4] | outcome [5] | outcome [6] | outcome [7] | Potency [8] | outcome [9] | outcome [18] | Potency [19] | Potency [10] | Potency [11] | Potency [12] | Potency [13] | Potency [14] | max response [15] -1.19% | max response [16] -26.2% | Potency [17]

CCOc1ccc2nc(N)sc2c1
inactive: Potency [1] > 92 µM | Potency [20] | Potency [2] | Potency [3] | Potency [4] | outcome [5] | outcome [6] | outcome [7] | Potency [8] | outcome [9] | outcome [18] | Potency [19] | Potency [10] | Potency [11] | Potency [12] | Potency [13] | Potency [14] | max response [15] -0.23% | max response [16] -3.62% | Potency [17]
